Sampled rows, rich in hits. Any-hit rate of the full collection: about 8%.
KB-V1 cytotox – KB-V1 MDR subline cytotoxicity; AID 1347076; 400,000 tested, 3.4% active; Potency, µM (highest dose often 46.1 µM), usual class: cytotoxic; KB-V1 MDR cells viability, CellTiter-Glo, 72 h; further: on the % scale 0 is the no-effect control and ±100 the full control effect; nearly all actives have a fitted effect of over 60% in size
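qHTS viability screen in drug-selected KB-V1 MDR cells: 72 h compound treatment at 37 degrees C, ATP luminescence end point.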
KB-3-1 cytotox – KB-3-1 parental cell cytotoxicity. 400,000 tested, 1.4% active. KB-3-1 viability, CellTiter-Glo ATP luminescence, 72 h. Potency, µM (top dose mostly 46.1 µM), usual class: cytotoxic; further: on the % scale 0 is the no-effect control and ±100 the full control effect; nearly all actives have a fitted effect of over 60% in size
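Cells are dispensed, compounds pinned in, plates held at 37 °C for 72 h, then CellTiter-Glo is added and luminescence read after 10 minutes. Cell line: parental KB-3-1 in phenol-red-free DMEM, 10% FBS.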
HT1080NT lethal – kills 2HG-producing HT-1080-NT fibrosarcoma cells. HT-1080-NT fibrosarcoma viability, CellTiter-Glo ATP luminescence, 48 h. Potency, µM (highest dose often 46.1 µM), inactives show at the top dose activity, negative = less viability, actives largely listed as cytotoxic. 360,000 tested, 1.6% active;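 further: NT is the 2HG producing partner of a matched IDH1 knockdown line; 0% = DMSO-treated cells and -100% = media-only wells without cells; nearly all actives have a fitted effect of over 55% in size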
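Read-out is CellTiter-Glo luminescence after 10 minutes at room temperature, following 48 hours' compound treatment of HT-1080-NT cells (750 cells/well, RPMI, 5% FBS, 37 degrees C).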
HT1080 IDH1KD tx – HT-1080 IDH1 knockdown cell toxicity (counter line); HT-1080 IDH1 knockdown viability, ATP luminescence, 48 h; Potency, µM (titrated, usually from 46.1 µM), inactives show at the top dose activity, negative = toxicity, usual class: cytotoxic; 360,000 tested, 2% active; AID 686971;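 further: 0% = DMSO wells and -100% = cell-free medium wells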
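In this qHTS, HT-1080 cells depleted of IDH1 are exposed for 48 h at 37 °C to compound titrations. Toxicity is scored from CellTiter-Glo luminescence, with DMSO as full viability and medium alone as none.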
SW480 rereplic – induces DNA re-replication in SW480 colon adenocarcinoma cells; 340,000 tested, 1.8% active; Potency, µM (titrated, usually from 46.1 µM), for inactives: at the highest dose re-replication activation, hits mostly activators; AID 624297; SW480 DNA re-replication, Hoechst DNA content imaging, 48 h; further: % of control where 0% means no effect; nearly all actives have a fitted effect of over 55% in size
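Quantitative HTS format with DMSO vehicle controls; 48 hr drug incubation at 37 C, then 40 min Hoechst staining and scanning imager measurement at 405 nm excitation.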
MCF10A rereplic – inducers of DNA re-replication in MCF 10A breast cells | MCF 10A DNA re-replication, Hoechst nuclear intensity, 48 h | Potency, µM (top dose mostly 46.1 µM), for inactives: at the top dose activity, positive = re-replication, hits mostly activators | 350,000 tested, 2.9% active; further: % of control where 0% means no effect; nearly all actives have a fitted effect of over 50% in size
The depositor's hits bear a star; i = inactive; ? = inconclusive; . = no result given; [ ] = remark or other dose. The call rests on the fitted dose curve; in most records, active means well fitted curve in the direction sought with a large enough effect; inconclusive means small, poorly fitted or top-dose-only effect, or another doubt; inactive means no such curve, though single readings can be large; an effect the other way counts as inactive or inconclusive. Potency means the concentration at half of the fitted maximal effect.

SMILES	KB-V1 cytotox	KB-3-1 cytotox	HT1080NT lethal	HT1080 IDH1KD tx	SW480 rereplic	MCF10A rereplic
Clc1ccc(/C=C/c2nc3ccccc3[nH]2)cc1	i	?	-25%	?	-4%	?
O=C1C(=O)c2ccccc2C(O)=C1c1cccc([N+](=O)[O-])c1	?	?	-22%	?	23µM*	15%
Cc1cccn2c(=O)c3cc(C(=O)NCc4ccco4)c(=N)n(C4CCCC4)c3nc12	i	i	16%	10%	1.8µM*	2.1µM*
CCC(C)NC(=O)c1nc2c(nnn2Cc2ccccc2Cl)c(=O)[nH]1 (stereo unspecified)	i	i	-13%	1%	-5%	1%
CCc1ccc(C(=O)COC(=O)c2cnccn2)cc1	?	i	13%	6%	-6%	-7%
COc1ccc2c(c1)[C@H]1[C@H](CO2)[C@H](c2ccccc2)[C@]2(C)C(=O)Nc3cc(C)ccc3C(=O)N12	?	i	1%	-3%	?	?
O=C(c1ccc(-c2ccccc2Cl)o1)N1CCN(S(=O)(=O)c2cccs2)CC1	21µM*	i	-11%	-9%	23%	?
COc1ccc(CCNC(=O)C2CCN(Cc3nc(-c4ccc(Cl)cc4)oc3C)CC2)cc1OC	i	i	21%	14%	-2%	-4%
Cc1cccc(NC(=S)NNC(=O)CCn2cc(C)cn2)c1	i	i	1.3µM*	2.8µM*	?	-1%
O=C(CSc1ncn[nH]1)Nc1ccccc1Sc1ccccc1	15µM*	i	-4%	?	0%	20%
O=C(c1n[nH]c2ccccc12)N1CCN(c2ccc(F)cc2)CC1	i	i	10%	12%	-8%	2%
O=C(c1ccccc1)N1CCCC(C(=O)N2CCc3ccccc3C2)C1 (stereo unspecified)	i	i	-5%	0%	-17%	9%
C=CCn1c(=S)[nH]c2ccc(Br)cc2c1=O	?	?	4%	2%	0%	1%
COCCOC(=O)c1c(C)oc2ccc(NS(=O)(=O)c3ccc(C)cc3)cc12	8.2µM*	i	19%	-7%	-9%	16µM*
O=C(CSc1nnc(NC(=O)c2ccco2)s1)NCc1ccc2c(c1)OCO2	i	i	-7%	-3%	2%	-2%
O=C(CN(CCc1ccccc1)S(=O)(=O)c1ccc(Cl)cc1)N/N=C/c1ccc2c(c1)OCO2	9.2µM*	i	0%	-8%	-53%	-1%
COCC(C)NC(=O)CSc1nc2cc(S(=O)(=O)N3CCCCC3)ccc2o1 (stereo unspecified)	i	i	-2%	1%	-30%	-5%
CCOCCCNC(=S)N1CCN(c2nc(-c3ccc(F)cc3)cs2)CC1	?	?	21µM*	?	-12%	-6%
Cc1nc(N(C)Cc2ccccc2)c2c(C)c(C)sc2n1	?	?	-7%	-14%	?	?
C/C(=N\NC(=O)C1(C)CC1(Br)Br)c1ccc(NC(=O)C2CCC2)cc1 (stereo unspecified)	?	21µM*	?	?	16%	?
COc1ccc(-c2ccc(SCC(=O)c3cccs3)nn2)cc1	16µM*	?	-10%	-20%	-8%	-1%
Cc1ccc(C(=O)C2CCN(CC(=O)Nc3ccc(N(C)C)cc3)CC2)cc1	i	i	-7%	-14%	1%	18%
COc1cc2c3c(c1)c(N=NC(N)=S)c(O)n3C(C)(C)C=C2C	i	i	-7%	-4%	8%	11%
CCOc1ccc(NC(=O)COC(=O)c2ncc(Cl)c(Cl)c2Cl)cc1	i	i	3%	-3%	0%	6%
CC(C)(C)C(=O)NNC(=O)c1cc(C(C)(C)C)nn1Cc1ccccc1	i	?	-6%	-16%	-11%	-2%
SMILES	KB-V1 cytotox	KB-3-1 cytotox	HT1080NT lethal	HT1080 IDH1KD tx	SW480 rereplic	MCF10A rereplic
Cc1nc(N)sc1-c1csc(Nc2ccccn2)n1	i	i	-1%	-22%	-1%	3%
NC(=O)N1N=C2/C(=C/c3ccccc3)CCCC2C1c1ccccc1 (stereo unspecified)	?	?	?	-29%	18%	8.2µM*
COc1ccc(-n2ccnc(SCC(=O)NC3CCCCC3)c2=O)cc1	i	i	-4%	-8%	28%	0%
CC(=O)c1cccc(-c2ccnc3c2CC(C(=O)Nc2ccc(Cl)cc2)O3)c1 (stereo unspecified)	?	?	?	16µM*	.	.
O=C(NCc1cccnc1)c1cc(C2CCCN(C(=O)c3cccc(O)c3)C2)on1 (stereo unspecified)	i	?	1%	24%	.	.
COc1ccccc1NCCC(=O)OCC(=O)NCc1ccco1	i	i	13%	6%	-3%[9.22 µM]	5%
CN(C)c1ccc(C(=O)Nc2c(C(=O)NC(C)(C)C)oc3ccccc23)cc1	i	i	.	.	.	.
C=CCNC(=O)c1onc(CCl)c1C(=O)OC	?	?	?	26µM*	?	18µM*
Cc1sc2nc3ccc(N4CCCCC4)nn3c(=O)c2c1C	9.2µM*	i	-4%	3%[9.24 µM]	-3%	12%
Cc1cccc2c1cnn2C(=O)CCC(=O)N1CC(C)CC(C)C1 (stereo unspecified)	i	i	14%	7%	-3%	2%
CN(CC(=O)NC1CCCCCC1)S(=O)(=O)c1ccc(Br)cc1	i	i	-5%	-1%	16%	-2%
Cc1cccc(Cn2c(=O)n(CCCC(=O)NCc3ccco3)c(=O)c3ccccc32)c1	15µM*	9.2µM*	?	?	21µM*	?
Cc1nn(Cc2ccc(Cl)c(Cl)c2)c(C)c1NC(=O)c1cc(-c2ccc3c(c2)OCO3)on1	i	?	?	?	16µM*	5.8µM*
Cc1ccc(-c2nn(-c3cc(Cl)ccc3[N+](=O)[O-])c(=O)c3ccccc23)cc1C	i	i	-4%	-5%	?	30%
O=C(NCc1ccccc1)C1CCCN(S(=O)(=O)c2cccc3nonc23)C1 (stereo unspecified)	18µM*	i	1%	4%	-459%	-63%

Source: PubChem BioAssay (National Center for Advancing Translational Sciences (NCATS))
